Compound activity from PubChem.
HP1b binding inh – HP1-beta chromodomain-methylated histone interaction inhibition | P83916 | AlphaScreen HP1-beta / biotin-H3K9me3 peptide binding | Potency, µM (highest dose often 114 µM), most hits filed as inhibitors | actives 0.56% (n = 390,000) | AID 540317; also: nearly all actives have a fitted effect of over 70% in size
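Compound inhibition of the preformed complex between 50 nM HP1-beta and 50 nM biotinylated H3K9me3 peptide was read by AlphaScreen. Buffer was PBS pH 7.4 with 0.01% Tween-20. Incubations ran 30 min at room temperature, with 10 ug/mL donor/acceptor beads.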
BAZ2B block – inhibitors of human BAZ2B bromodomain; AlphaScreen BAZ2B-H3K14Ac peptide displacement; Potency, µM (highest dose often 114 µM), hits mostly inhibitors; actives 4.4% (n = 360,000); also: nearly all actives have a fitted effect of over 60% in size
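Complex of BAZ2B and biotin-H3K14Ac (50 nM apiece) forms over 30 min at RT, then faces library compounds up to 110 uM for another 30 min; AlphaScreen beads added, 20 min dark incubation, luminescence read.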
JMJD2A Tudor inh – blocks the human JMJD2A Tudor domain. O75164. AlphaScreen JMJD2A-Tudor / H3K4me3 peptide binding. Potency, µM (highest dose often 114 µM), most hits filed as inhibitors. actives 4.4% (n = 390,000); also: nearly all actives have a fitted effect of over 50% in size
L3MBTL1 inh – L3MBTL1 (human) inhibition; Potency, µM (highest dose often 57.1 µM), hits mostly inhibitors; Q9Y468; actives 0.66% (n = 230,000); AlphaScreen L3MBTL1–H3K9me1 peptide binding; also: nearly all actives have a fitted effect of over 60% in size
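Read-out is AlphaScreen signal from streptavidin donor and nickel chelate acceptor beads (10 ug/mL final each) bridging L3MBTL1 (50 nM) and biotinylated K9-monomethylated H3(1-15) peptide (75 nM), after 30 min compound exposure at room temperature.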
G9a block – blocks human histone lysine methyltransferase G9a | G9a H3K9 monomethylation, AlphaScreen, 2 h | Potency, µM (highest dose often 102 µM), actives largely listed as inhibitors | actives 8.8% (n = 350,000) | AID 504332; also: nearly all actives have a fitted effect of over 75% in size
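G9a (20 nM) preincubated 15 min RT with compounds, then 500 nM biotinylated H3K9 peptide and 20 uM SAM added; 2 h RT reaction. Monomethyl-H3K9 product detected by AlphaScreen with anti-H3K9me1 antibody, streptavidin donor and anti-rabbit IgG acceptor beads.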
GLS inhibitor – inhibitors of human glutaminase (GLS); Potency, µM (highest dose often 45.5 µM), actives largely listed as inhibitors; actives 0.21% (n = 410,000); GLS enzymatic activity, qHTS titration; O94925
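hKGA in 45 mM KH2PO4 (pH 8.2), 0.02% Tween-20 with compound, then 1mM L-Glutamine (stock as added) plus glutamate oxidase/HRP/Amplex red coupling mix. Fluorescence read initially and after 30 min at RT; signal change reflects glutamate formation.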
Large screens that a line does not name were inactive. A selection: hits, their analogues and other compounds. The true share with any hit is near 10%. Calls follow the shape of the dose curve; as a rule, active = well fitted curve in the direction sought with a large enough effect; inconclusive = small, poorly fitted or top-dose-only effect, or another doubt; inactive = no such curve, though single readings can be large; an effect the other way counts as inactive or inconclusive.

Cc1ccc(C2CC(=O)Nc3cc4c(cc32)OCCO4)cc1Br (stereo not given)	BAZ2B block inconclusive, JMJD2A Tudor inh inconclusive, G9a block inconclusive (no result: L3MBTL1 inh)
CC1CCCCN1CCNc1nc(=S)[nH]c2ccccc12 (stereo not given)	JMJD2A Tudor inh inconclusive, G9a block inconclusive
CCSC1=C(C#N)C(c2cccc(OC)c2)CC(=O)N1 (stereo not given)	G9a block inconclusive
O=C(Nc1cccc(-c2nc3ccccc3[nH]2)c1)c1c(F)cccc1F	none (no result: L3MBTL1 inh)
CN(Cc1ccco1)c1ncncc1-c1cccnc1	none (no result: HP1b binding inh, BAZ2B block, JMJD2A Tudor inh, L3MBTL1 inh, GLS inhibitor)
COc1ccc(Nc2nc(C#N)nc(NC3CCCC3)n2)cc1	none (no result: HP1b binding inh, BAZ2B block, L3MBTL1 inh, G9a block, GLS inhibitor)
CCN(Cc1ccccc1)C(=O)CCS(=O)(=O)c1ccc2c(c1)NC(=O)CO2	none (no result: L3MBTL1 inh)
CC(C)c1cccc(C(C)C)c1NS(=O)(=O)c1cccs1	none (no result: L3MBTL1 inh)
Cc1sc2ncn(CC(=O)N(C)c3cccc(C(F)(F)F)c3)c(=O)c2c1S(=O)(=O)N1CCN(c2ncccn2)CC1	none (no result: L3MBTL1 inh)
Nn1cnnc1N/N=C/c1ccc(Cl)c([N+](=O)[O-])c1	JMJD2A Tudor inh inconclusive, G9a block 45µM
CCOc1cc(/C=C2\SC(=S)N(NS(=O)(=O)c3ccc(C)cc3)C2=O)ccc1O	JMJD2A Tudor inh inconclusive (no result: BAZ2B block, L3MBTL1 inh, G9a block)
COc1ccccc1N1CCN(/N=C/c2c(C)nn(-c3ccccc3)c2C)CC1	HP1b binding inh 18µM, BAZ2B block 28µM, JMJD2A Tudor inh 40µM, L3MBTL1 inh inconclusive, G9a block inconclusive
CNCCCNC(=O)c1ccc(/C=N/O)nc1	BAZ2B block 22µM, JMJD2A Tudor inh 20µM, G9a block inconclusive (no result: L3MBTL1 inh)
COC(=O)C(CC(=O)c1ccc(Br)cc1)n1ccnc1 (stereo not given)	BAZ2B block 50µM, G9a block inconclusive (no result: HP1b binding inh, JMJD2A Tudor inh, GLS inhibitor)
CCN(CC)CCCn1c(=S)[nH]c2ccccc2c1=O	JMJD2A Tudor inh 56µM, G9a block inconclusive
O=c1[nH]c2cc3c(cc2cc1CN(CCCO)Cc1nnnn1Cc1ccc(F)cc1)OCO3	none (no result: G9a block)
COc1cc2c3nnc(-c4ccc(F)cc4)c-3cn(Cc3ccc(F)cc3)c2cc1OC	G9a block 50µM (no result: L3MBTL1 inh)
COC(=O)c1c(NC(=O)C2(C)Cc3ccccc3C(=O)O2)sc2c1CCCC2 (stereo not given)	HP1b binding inh inconclusive, G9a block 20µM
CC1=C(C(=O)O)N2C(=O)C(NC(=O)c3ccccc3Cl)C2SC1 (stereo not given)	G9a block 1.8µM (no result: L3MBTL1 inh)
COC(=O)C1=C(CS(=O)(=O)c2ccc(C)cc2C)NC(=O)NC1c1ccc(C)cc1 (stereo not given)	none (no result: L3MBTL1 inh)
Cn1c(=O)c2c(-c3ccccc3)n(CCCN3CCOCC3)cc2n(C)c1=O	none (no result: L3MBTL1 inh)
Cc1cccc(C)c1Nc1nnc(SCC(=O)c2ccc(Br)s2)s1	HP1b binding inh inconclusive, JMJD2A Tudor inh inconclusive
COc1cc2c(cc1OC)C1(Nc3c-2c(C)nn3-c2ccccc2)C(=O)Nc2ccccc21 (stereo not given)	JMJD2A Tudor inh inconclusive, G9a block 71µM (no result: L3MBTL1 inh)
CCOc1ccc(S(=O)(=O)N2CCOCC2)cc1NC(=O)CN1C(=O)NC(CC)(c2ccccc2)C1=O (stereo not given)	none (no result: L3MBTL1 inh)
O=C(O)c1ccc2c3c(ncnc13)-c1ccccc1C2=O	JMJD2A Tudor inh inconclusive, G9a block 1.41µM
O=C1CCN(CCc2ccccc2)CCN1[C@H](COc1ccccc1)c1ccccc1	BAZ2B block inconclusive, JMJD2A Tudor inh inconclusive, G9a block inconclusive
Cc1ccc(CNc2ccc3c(c2)nc(C)n3C)cc1	BAZ2B block inconclusive, G9a block 25µM
CC(Sc1nnc(-c2cccs2)n1N)C(=O)NCC1CCCO1 (stereo not given)	G9a block 50µM
COc1ccc(OC)c(-c2noc(N3CCN(c4ccc(C(C)=O)cc4)CC3)n2)c1	none (no result: L3MBTL1 inh)
COCCN1C(=O)C(O)=C(C(=O)c2cccs2)C1c1ccccc1 (stereo not given)	G9a block 18µM
CN(C)CCCNc1ncnc2sc(-c3ccccc3)cc12	HP1b binding inh inconclusive, BAZ2B block 56µM, JMJD2A Tudor inh 5.6µM, G9a block inconclusive (no result: L3MBTL1 inh)
COC(=O)c1ccc(NC(=O)CN(Cc2ccccc2)S(=O)(=O)c2ccc(Cl)cc2)cc1	none (no result: L3MBTL1 inh)
O=C(Nc1ccc(N2CCCC2)c(Cl)c1)c1ccc([N+](=O)[O-])o1	HP1b binding inh inconclusive, BAZ2B block 18µM, JMJD2A Tudor inh 45µM, G9a block 25µM (no result: L3MBTL1 inh)
O=[N+]([O-])c1ccc(-c2cnc(SCc3ccccc3Cl)[nH]2)cc1	HP1b binding inh inconclusive, BAZ2B block 31.6µM, JMJD2A Tudor inh inconclusive, G9a block 35.5µM
CCOc1ccc(C2=Nc3ccc(Br)cc3C(c3ccc(N4CCOCC4)cc3)=NN2)cc1	G9a block 44.7µM
